Experimental findings from PubChem BioAssay (EPA / NIEHS) are described below.

Activity calls are given as the source filed them. Rule for the calls: active = hit-call score of the fitted dose curve at least 0.9, where 1 is the maximum; inactive = score below 0.9.

Chain of Nuclear factor erythroid 2-related factor 2 (Homo sapiens) (Q16236 whole entry, looked up): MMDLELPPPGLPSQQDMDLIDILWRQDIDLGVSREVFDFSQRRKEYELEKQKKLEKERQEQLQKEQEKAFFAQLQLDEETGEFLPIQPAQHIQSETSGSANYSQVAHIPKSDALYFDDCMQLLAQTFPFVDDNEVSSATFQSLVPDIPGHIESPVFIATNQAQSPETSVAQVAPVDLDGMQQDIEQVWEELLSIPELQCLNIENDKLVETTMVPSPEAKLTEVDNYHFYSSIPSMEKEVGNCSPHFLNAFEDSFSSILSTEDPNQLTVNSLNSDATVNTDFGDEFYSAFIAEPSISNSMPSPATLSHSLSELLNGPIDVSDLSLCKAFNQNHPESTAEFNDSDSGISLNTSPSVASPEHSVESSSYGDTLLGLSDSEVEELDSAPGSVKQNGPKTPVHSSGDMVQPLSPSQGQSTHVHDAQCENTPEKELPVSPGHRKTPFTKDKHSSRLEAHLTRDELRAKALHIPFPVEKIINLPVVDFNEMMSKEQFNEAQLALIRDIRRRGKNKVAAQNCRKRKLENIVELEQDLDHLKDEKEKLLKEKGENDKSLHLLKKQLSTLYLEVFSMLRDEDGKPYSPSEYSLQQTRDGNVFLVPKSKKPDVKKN

Read-out in the first experiment: Nuclear factor erythroid 2-related factor 2 (Homo sapiens) (UniProt Q16236)
Briefly: LTEA_HepaRG_NFE2L2: Life Technologies and Expression Analysis (LTEA) Assay for Nuclear factor erythroid 2-related factor 2 (NFE2L2) Transcription Factor using HepaRG (AID 2283527).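 For outcome: TaqMan qRT-PCR transcript level normalised to ACTB GAPDH and POLR2A housekeeping genes.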 As to conditions: mRNA level, 48 h; actives raise or lower the signal. The method in brief:
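Human liver HepaRG line treated in duplicate for 48 h with an eight-point series topping at 100 uM. Gene expression of NFE2L2 by qRT-PCR, bidirectionally fitted against the vehicle control.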
On to `COCCOCCO`, for which the call was inactive.
On the same count and under the same terms, the result for `Nc1cc2c3c(c1)C(c1ccccc1)=N[C@@H](NC(=O)c1cccnc1)C(=O)N3CC2` reads “inactive”; that for `CCNc1nc(Cl)nc(NC(C)(C)C)n1`, “inactive”.
For `CC(Cl)(Cl)C(=O)O`, the molecule was classed as inactive.
Same read-out and setting: then `Cc1cccc(N)c1`, with “inactive”; and `CC(Cc1ccc(OCC(=O)O)cc1)NCC(O)c1csc(C(F)(F)F)n1` (stereo not given), with “inactive”; and `CSC(C)(C)C=NO`, with “inactive”.
The same measure, in the same setting: then `Cc1ccc(N)cc1N`, with “inactive”; and `CCOS(=O)(=O)OCC`, with “inactive”.
Turning to `CCCCN(CCCC)SN(C)C(=O)Oc1cccc2c1OC(C)(C)C2`, the result was inactive.
Take `CCOC(=O)c1ccccc1C(=O)OCC`: the call was inactive.
The same measure, in the same setting: the result for `CCCCc1ccccc1` reads “inactive”; that for `c1nc[nH]n1`, “inactive”.
As for `O=P(Oc1ccccc1)(Oc1ccccc1)Oc1ccccc1`, the AC50 is 21.2 µM (active).
Turning to `ClC(Cl)c1ccccc1`, the molecule was classed as inactive.
The same measure, in the same setting: the result for `Cc1ccc([N+](=O)[O-])cc1C` reads “inactive”; that for `O=[N+]([O-])c1ccccc1`, “inactive”.
Same read-out and setting: the result for `CN(C)C(=O)Cl` reads “inactive”; that for `O=P1(N(CCCl)CCCl)NCCCO1` (stereo not given), “inactive”.
With `[N-]=[N+]=[N-]`, the result was inactive.
Still for that read-out and setting: the result for `Nc1ccc(Cl)cc1` reads “inactive”; that for `CCC(C)(C)c1ccc(O)cc1`, “inactive”; that for `c1cc2c3c(cccc3c1)CC2`, “inactive”.
On the same count and under the same terms, then `O=C(O)C1C(C(=O)O)C2(Cl)C(Cl)=C(Cl)C1(Cl)C2(Cl)Cl` (stereo not given), with “inactive”.
`CCOP(=S)(OCC)SCSCC`: the call was inactive.
On to `c1ccc2c(c1)Nc1ccccc1S2`, for which the result was inactive.
Same read-out and setting: the result for `O=[N+]([O-])c1ccc(Cl)c(Cl)c1` reads “inactive”; that for `CCCCCCCc1ccc(O)cc1`, “inactive”.
On the same count and under the same terms, the result for `CCCCN(CCCC)N=O` reads “inactive”; that for `CCCN(CCC)c1c([N+](=O)[O-])cc(C(C)C)cc1[N+](=O)[O-]`, “inactive”.

Read-out in another experiment: succinate dehydrogenase complex iron sulfur subunit B (SDHB), SDHB (gene 6390)
Briefly: LTEA_HepaRG_SDHB: Life Technologies and Expression Analysis (LTEA) Assay for succinate dehydrogenase complex iron sulfur subunit B (SDHB) using HepaRG (AID 2283528). As to conditions: mRNA level, 48 h; actives raise or lower the signal. In outline: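 A human HepaRG culture in serum-free induction medium received test chemicals for 48 h over an eight-point range capped at 100 uM. SDHB expression change was quantified by qRT-PCR.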
`COCCOCCO`: the call was inactive.
Still for that read-out and setting: then `Nc1cc2c3c(c1)C(c1ccccc1)=N[C@@H](NC(=O)c1cccnc1)C(=O)N3CC2`, with “inactive”; and `CCNc1nc(Cl)nc(NC(C)(C)C)n1`, with “inactive”.
The same measure, in the same setting: the result for `CC(Cl)(Cl)C(=O)O` reads “inactive”; that for `Cc1cccc(N)c1`, “inactive”; that for `CC(Cc1ccc(OCC(=O)O)cc1)NCC(O)c1csc(C(F)(F)F)n1` (stereo not given), “inactive”.
Regarding `CSC(C)(C)C=NO`, the call was inactive.
Regarding `Cc1ccc(N)cc1N`, the result was inactive.
On the same count and under the same terms, the result for `CCOS(=O)(=O)OCC` reads “inactive”; that for `CCCCN(CCCC)SN(C)C(=O)Oc1cccc2c1OC(C)(C)C2`, “inactive”; that for `CCOC(=O)c1ccccc1C(=O)OCC`, “inactive”.
Consider `CCCCc1ccccc1`, for which the outcome was inactive.
On the same count and under the same terms, then `c1nc[nH]n1`, with “inactive”; and `O=P(Oc1ccccc1)(Oc1ccccc1)Oc1ccccc1`, with “inactive”.
Regarding `ClC(Cl)c1ccccc1`, the call was inactive.
Regarding `Cc1ccc([N+](=O)[O-])cc1C`, the call was inactive.
The same measure, in the same setting: the result for `O=[N+]([O-])c1ccccc1` reads “inactive”.
Consider `CN(C)C(=O)Cl`, for which the molecule was called inactive.
On the same count and under the same terms, the result for `O=P1(N(CCCl)CCCl)NCCCO1` (stereo not given) reads “inactive”.
For the molecule `[N-]=[N+]=[N-]`, the AC50 was 50 µM (active).
As for `Nc1ccc(Cl)cc1`, the molecule was classed as inactive.
`CCC(C)(C)c1ccc(O)cc1`: the molecule was classed as inactive.
Take `c1cc2c3c(cccc3c1)CC2`: the outcome was inactive.
Still for that read-out and setting: then `O=C(O)C1C(C(=O)O)C2(Cl)C(Cl)=C(Cl)C1(Cl)C2(Cl)Cl` (stereo not given), with “inactive”; and `CCOP(=S)(OCC)SCSCC`, with “inactive”; and `c1ccc2c(c1)Nc1ccccc1S2`, with “inactive”.
Still for that read-out and setting: the result for `O=[N+]([O-])c1ccc(Cl)c(Cl)c1` reads “inactive”; that for `CCCCCCCc1ccc(O)cc1`, “inactive”; that for `CCCCN(CCCC)N=O`, “inactive”.
As for `CCCN(CCC)c1c([N+](=O)[O-])cc(C(C)C)cc1[N+](=O)[O-]`, the outcome was inactive.

The AC50 is the concentration giving half of the maximal activity seen.
